# eLon inh: inhibitors of E. coli Lon protease | P0A9M0 | purified E. coli Lon protease, fluorescence polarization | inhibition, % at 7.94 µM | 360,000 compounds, 0.42% hits | AID 602123; in the data active = inhibition above about 13%, passing the limit was not always enough;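 also: 0% = enzyme with probe and DMSO and 100% = no enzyme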
# MEX-5 binding: C. elegans MEX-5 TCR-2 RNA binding activity; Q9XUB2; AID 1832; MEX-5/FITC-TCR2 RNA binding, fluorescence polarization; hits give low values; 300,000 compounds, 0.38% hits; activity score (negative = inhibition of binding), % at 10 µM;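 active = inhibition past about -25% in most replicates, and total fluorescence under double the plate's negative control median, limit read from the data; inconclusive = replicates evenly split on the limit, or fluorescence at least double controls; inactive = too little inhibition in most replicates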;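 also: 0% = DMSO and -100% = 5 µM competing unlabeled TCR2 RNA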
# MCL1 BIM primary: MCL1-BIM-BH3 interaction inhibition (human). 320,000 compounds, 0.68% hits. GST-MCL1 / FITC-Bim-BH3 fluorescence polarization. inhibition, % at 10.9 µM. AID 2057;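 active = inhibition above the mean inhibition of all tested compounds plus 3 SD, set per campaign, cut at about 40% in these data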;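 also: 0% = DMSO wells and 100% = unlabeled Bim-BH3 peptide control; higher means more loss of mP so more displacement of Bim peptide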
# GLD-1 RNA inh: GLD-1-TGE RNA interaction inhibition (C. elegans) | inhibition, % at 5.96 µM | 320,000 compounds, 0.44% hits | purified GLD-1 + fluorescein TGE RNA, fluorescence polarization | AID 2280;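 active = percent inhibition above a per-plate cutoff, the plate mean of test compounds plus 3 SD, cut at about 30% in these data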;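 also: 0% = DMSO wells with GLD-1 and probe and 100% = wells lacking GLD-1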
# Target sequence (Q17339 whole entry, looked up): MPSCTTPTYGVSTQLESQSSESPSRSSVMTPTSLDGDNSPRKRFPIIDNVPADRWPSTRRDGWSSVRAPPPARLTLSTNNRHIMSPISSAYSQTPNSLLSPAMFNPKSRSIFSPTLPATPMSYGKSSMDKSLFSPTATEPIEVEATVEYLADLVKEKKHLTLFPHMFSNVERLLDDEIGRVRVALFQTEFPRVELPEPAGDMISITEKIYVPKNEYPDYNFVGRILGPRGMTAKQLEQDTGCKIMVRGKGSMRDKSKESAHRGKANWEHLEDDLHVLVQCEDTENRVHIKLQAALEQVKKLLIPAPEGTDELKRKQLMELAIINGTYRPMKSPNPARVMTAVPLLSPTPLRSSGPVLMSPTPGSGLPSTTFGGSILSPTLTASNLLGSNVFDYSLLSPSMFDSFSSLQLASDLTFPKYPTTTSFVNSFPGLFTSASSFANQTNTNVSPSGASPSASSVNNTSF
# Bcl-xL primary: Bcl-xL (human) inhibition. inhibition, % at 10.9 µM. Q07817. GST-Bcl-xL / FITC-Bim BH3 peptide fluorescence polarization. 320,000 compounds, 0.7% hits;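 active = inhibition above the mean of all tested compounds plus 3 SD, cutoff set per campaign, cut at about 30% in these data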;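 also: 0% = DMSO wells and 100% = unlabeled Bim-BH3 peptide competitor; inhibitors lower millipolarization by displacing the labeled peptide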
# Target sequence (Q07817 whole entry, looked up): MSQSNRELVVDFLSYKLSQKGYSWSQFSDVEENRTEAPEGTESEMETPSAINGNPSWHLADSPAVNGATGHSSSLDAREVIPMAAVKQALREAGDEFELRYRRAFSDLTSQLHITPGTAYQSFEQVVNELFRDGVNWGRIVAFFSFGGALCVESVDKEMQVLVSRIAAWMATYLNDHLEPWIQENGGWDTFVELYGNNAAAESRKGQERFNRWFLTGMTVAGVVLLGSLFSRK
# EBV gp42 inh: blocks Epstein-Barr virus glycoprotein 42 binding | Q1HVG2 | Fluorescence polarization binding assay, mP read-out | inhibition, % (tested at 21.74 µM) | 220,000 compounds, 0.42% hits | AID 1085; in the data active = inhibition above about 50%
# BCLXL inh confirm: counter-screen for MCL1 inhibitors: confirmation of human Bcl-xL inhibitors; GST-Bcl-xL / FITC-Bim BH3 peptide FP binding; inhibition, % at 10.9 µM; shares compounds with MCL1 BIM primary; AID 2166; 1,700 compounds, 54% hits;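 active = inhibition above a cutoff equal to the mean inhibition of all tested compounds plus 3 SD, cut at about 30% in these data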;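 also: 0% = DMSO wells and 100% = unlabeled Bim BH3 control peptide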
# MCL1 BIM confirm: confirmation of human MCL1 and BIM-BH3 interaction inhibitors. shares compounds with MCL1 BIM primary. GST-MCL1 / FITC-Bim-BH3 fluorescence polarization. inhibition, % at 10.9 µM. 1,700 compounds, 61% hits;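 active = inhibition above the average of all tested compounds plus 3 SD, cut at about 40% in these data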;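 also: 0% = DMSO wells and 100% = unlabeled Bim-BH3 control peptide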
# * marks the source's active call; other numbers are inactive results; ? = inconclusive; . = no result shown; + = active, no number. The list is not random: actives were taken first. Their share in the collection is about 1.5%.
SMILES,eLon inh,MEX-5 binding,MCL1 BIM primary,GLD-1 RNA inh,Bcl-xL primary,EBV gp42 inh,BCLXL inh confirm,MCL1 BIM confirm
CN1CCc2cc(O)cc3c2[C@H]1Cc1ccc(O)c(O)c1-3,-6.1,-84.6*,48.1*,5.0,28.5,.,53.7*,54.1*
CN(C)C1C(=O)C(C(N)=O)=C(O)C2(O)C(=O)C3=C(O)c4c(O)cccc4C(C)(O)C3CC12 (stereo unspecified),7.3,?,62.1*,8.9,30.3*,.,14.2,20.2
CC(=O)c1cc(C(C)=O)c(C)[n+](C)c1C,4.4,-5.8,5.9,-1.6,13.1,7.5,.,.
O=[N+]([O-])c1ccc(NCc2ccccc2)c2nonc12,.,-35.7*,174.9*,198.2*,147.3*,-61.7,167.1*,196.5*
O=[N+]([O-])c1ccc(NCc2ccc(Cl)cc2)c2ccncc12,-5.2,-0.1,0.8,1.0,5.6,.,.,.
CCCCn1c(=O)c(C=Nc2ccc(Cl)cc2)c(O)n(Cc2ccco2)c1=O,-35.6,5.3,-23.0,-9.3,-8.0,-24.8,.,.
CC(=O)Nc1ccc(N=Cc2c(O)n(Cc3ccco3)c(=O)[nH]c2=O)cc1,3.9,-0.1,5.7,1.7,2.2,-5.7,.,.
Clc1ccc2c(c1)C(c1ccccc1Cl)=NCc1nnc(N3CCN(CCOc4ccccc4)CC3)n1-2,-5.6,0.9,4.1,6.9,7.9,14.3,.,.
CCN(CC)C(=O)c1ccc2c(c1)C1C(Cl)C(Sc3ccccc3[N+](=O)[O-])CC1C(C(=O)O)N2 (stereo unspecified),4.4,-56.0*,95.2*,17.2,86.2*,2.4,33.7*,37.5
COC(=O)Cn1cc(/C=C2\C(=O)NC(=O)N(c3ccccc3)C2=O)c2ccccc21,-30.3,-42.7*,135.0*,-7.2,3.6,.,72.5*,93.6*
O=C(c1cccn2c(=O)c3ccccc3nc12)N1CCC2(CC1)OCCO2,-4.5,0.5,-0.5,4.2,-0.3,-20.5,.,.
O=C1NC(=S)NC(=O)C1=Cc1ccc(Br)s1,-34.3,-3.4,46.2*,-12.9,15.4,.,19.9,53.2*
CN1CCc2nc3sc(C#N)c(N)c3c(-c3cccs3)c2C1,0.7,-0.1,22.4,3.9,20.4,-12.2,.,.
O=C1NC(=O)C(=C/C=C/c2coc3ccc(Br)cc3c2=O)C(=O)N1,.,-1.5,74.0*,10.8,85.6*,-14.0,91.8*,111.0*
CCC(C)c1ccc(N2C(=O)NC(=O)/C(=C/c3cccn3CCOc3ccc(C)cc3)C2=O)cc1 (stereo unspecified),-13.0,-15.9,112.5*,-14.8,80.4*,8.1,42.4*,52.5*
COc1ccccc1CNCCc1cccc(Cl)c1,-7.1,.,.,.,.,.,.,.
CCCOC(=O)c1ccccc1C(=O)OCCC,6.0,.,-0.9,3.2,4.0,.,.,.
CCCCn1c(O)c(C(=O)/C=C/c2c[nH]c3ccccc23)c(=O)[nH]c1=O,-53.2,-10.5,85.1*,28.4,-7.0,-220.0,-35.5,-52.3
Cc1ccc(N2C(=O)NC(=O)/C(=C\c3cccn3C(C)(C)C)C2=O)cc1,-13.9,-3.8,-21.3,-11.6,-6.6,-4.6,.,.
CC(=O)Nc1ccccc1C(=O)OCc1ccc(F)cc1,-0.2,-1.2,-6.1,0.7,-2.9,2.5,.,.
O=C(O)Cn1cc(/C=C2\C(=O)NC(=O)N(c3ccc(Br)cc3)C2=O)c2ccccc21,-57.6,?,-14.9,-13.3,-2.2,.,.,.
O=C1NCN(c2ccccc2)C12CCN(C(c1ccccc1)c1nnnn1-c1ccc3c(c1)OCCO3)CC2 (stereo unspecified),8.2,.,.,.,.,.,.,.
O=C(O)c1ccc2c(c1)C1C(Cl)C(Sc3ccccc3[N+](=O)[O-])CC1C(c1cccc([N+](=O)[O-])c1)N2 (stereo unspecified),1.6,.,.,.,.,14.8,.,.
N#CC(C#N)=Cc1ccc(-c2ccccc2F)o1,-13.0,.,99.7*,11.7,61.8*,101.3*,123.3*,150.1*
C=CCn1c(O)c(C(CC)=Nc2ccc(N(C)C)cc2)c(=O)[nH]c1=O,9.2,-1.1,45.3*,21.8,29.1,-15.2,18.0,9.6
SMILES,eLon inh,MEX-5 binding,MCL1 BIM primary,GLD-1 RNA inh,Bcl-xL primary,EBV gp42 inh,BCLXL inh confirm,MCL1 BIM confirm
O=C1NC(=O)N(Cc2ccccc2)C(=O)/C1=C\N1CCCc2ccccc21,-265.2,2.3,-1.4,3.9,3.2,-18.4,.,.
CCN(CC)c1ccc(/C=C2/C(=O)NC(=O)N(CC3CCCO3)C2=O)cc1 (stereo unspecified),2.9,-3.8,50.3*,29.6,52.3*,-158.4,15.8,-24.1
O=C1NC(=O)N(CC2CCCO2)C(=O)/C1=C/c1cccs1 (stereo unspecified),0.9,-1.9,9.5,-8.1,8.8,-25.7,.,.
COc1ccccc1NC(=O)c1cn(CCC#N)nc1-c1ccc(F)cc1,1.1,-0.4,.,.,.,.,.,.
CCOC(=O)c1ccccc1C(=O)OCC,7.5,0.0,73.5*,43.3*,62.7*,.,59.8*,72.3*
O=c1cccc2n1CC1CC2CN(c2nc(N3CCCCC3)nc(N3CCCCC3)n2)C1 (stereo unspecified),-2.5,2.3,-0.2,6.5,3.5,-2.9,.,.
COC(=O)C1=C(c2ccc(F)cc2F)C[C@@H]2CC[C@H]1N2C(=O)NCCOc1ccccc1,11.9,.,119.1*,12.6,10.9,.,5.8,0.0
Cc1ccc(-c2ccc(=O)n(CCC(=O)N3CCC4(CC3)OCCO4)n2)cc1,6.0,0.8,2.2,7.0,3.0,1.4,.,.
CN1CCc2nc(N)c(C#N)c(-c3ccccc3)c2C1,1.2,-1.7,69.1*,45.6*,61.0*,-10.4,12.3,20.2
CC(C)C(NC(=O)C(C(C)C)N(C)C)C(=O)N(C)C(C(=O)N1CCCC1C(=O)N1CCCC1C(=O)NCc1ccccc1)C(C)C (stereo unspecified),-7.0,.,.,.,.,.,.,.
N/C(=N\N=C/c1ccc(-c2ccc(O)c(C(=O)O)c2)o1)N[N+](=O)[O-],4.2,-29.4*,79.5*,-4.7,23.3,31.9,29.4,81.5*
CCN(CC)c1ccc(N=Cc2c(O)n(-c3ccc(OC)cc3)c(=O)[nH]c2=O)cc1,-17.5,-34.4*,41.5*,-3.0,25.8,101.6*,113.5*,26.4
CC(=NCc1ccco1)c1c(O)n(-c2ccccc2)c(=O)[nH]c1=O,2.5,0.0,1.4,-5.5,2.8,-26.6,.,.
Cc1ccc2c(c1Cl)NC(C(=O)O)C1CC(Sc3ccccc3[N+](=O)[O-])C(Cl)C21 (stereo unspecified),11.1,-1.9,59.0*,-8.1,26.7,3.1,-22.4,-31.9
Cc1ccccc1NC(=O)Cc1nc(COC(=O)Cc2ccccc2)cs1,-6.6,.,+,136.7*,151.6*,.,11.8,6.2
